Common to all, as to assay type: functional
Assay [1] deals with Plasmodium falciparum. As to the kind of experiment: GSK_TCMDC: Inhibition of Plasmodium falciparum 3D7 in whole red blood cells, using parasite LDH activity as an index of growth. Test compounds present at 2uM.
Assay [2] concerns Plasmodium falciparum. As to the kind of experiment: GSK_TCMDC: Inhibition of Plasmodium falciparum Dd2 in whole red blood cells, using parasite LDH activity as an index of growth. Test compounds present at 2uM.
For a further assay, the system named is HepG2. As to the kind of experiment: GSK_TCMDC: Percent inhibition of human HepG2 cell line. Test compounds present at 10uM.

The text below walks through data of ChEMBL document CHEMBL1157539, “Thousands of chemical starting points for antimalarial lead identification” (Nature, 2010).

Broadly, the Inhibition is how much of the control response was suppressed. The low end stands for a response near the control, the high end for a response far below the control. Take `CC1CCN(CCCNc2ccc(C(=O)Nc3ccc(C(F)(F)F)cc3)cc2[N+](=O)[O-])CC1`: the Inhibition was determined as 100% with Plasmodium falciparum [1], 100% in the assay with Plasmodium falciparum [2] and 62% in the assay with HepG2.

`CCC(C)CN1CCN(c2ccc(NC(=O)c3cccs3)cc2)C(C)C1.O=C(O)C(F)(F)F` (stereo unspecified): the results for the Inhibition with Plasmodium falciparum [1], in the assay on Plasmodium falciparum [2] and in the assay on HepG2 were 95%, 95% and 0%, respectively.

In the case of `COc1cc(Cc2cnc(N)nc2N)ccc1OCC(=O)Nc1ccc(C)cc1`, the Inhibition in the assay with Plasmodium falciparum [1] turned out to be 95%; with Plasmodium falciparum [2], 18%; with HepG2 it was 10%.

For the compound `O=C(NCCc1cccc(Cl)c1Cl)c1ccc(N2CCN(c3ccncc3)CC2)nc1.O=C(O)C(F)(F)F`, the Inhibition in the assay with Plasmodium falciparum [1] is recorded as 100%; with Plasmodium falciparum [2], 79%; in the assay with HepG2, 38%.

In the case of `CC(=O)NCCCCC1NC2(C(=O)N(Cc3ccc(C(C)(C)C)cc3)c3ccccc32)C2C(=O)N(C3CCCCC3)C(=O)C12` (stereo unspecified), the Inhibition with Plasmodium falciparum [1] is 91%; in the assay with Plasmodium falciparum [2], 71%; in the assay with HepG2, 0%.

Regarding `CCn1c(C=Cc2cc(Br)ccc2O)nc2ccccc2c1=O`, the results for the Inhibition with Plasmodium falciparum [1], in the assay with Plasmodium falciparum [2] and with HepG2 were 95%, 95% and 6%, respectively.

`COc1ccc2nccc(NC(=O)C3(O)CCC(NCc4ccc5c(c4)NCCS5)CC3)c2n1.Cl` (stereo unspecified): the figures for the Inhibition in the assay with Plasmodium falciparum [1], in the assay with Plasmodium falciparum [2] and in the assay on HepG2 were 93%, 64% and 1%, respectively.

Consider `O=C1C(c2ccccc2)=C(Nc2ccc([N+](=O)[O-])cc2)c2ccccc21`, for which the Inhibition with Plasmodium falciparum [1] was determined as 95%; in the assay on Plasmodium falciparum [2] it was 73%; in the assay with HepG2, 0%.

Take `Br.CC1(C)NC(N)=NC(=N)N1OCCCOc1cccc(Cl)c1`: the Inhibition in the assay on Plasmodium falciparum [1] turned out to be 95%; with Plasmodium falciparum [2], 95%; with HepG2, 65%.

Take `c1ccc([C@H]2CN3CCSC3=N2)cc1` [LEVAMISOLE]: the Inhibition in the assay on Plasmodium falciparum [1] was 93%; in the assay on Plasmodium falciparum [2] it was 1%; with HepG2 it was 11%.

Consider `COc1cc2nc(NCCC(C)C)n3nc(-c4ccccc4)nc3c2cc1OC`, for which the Inhibition was determined as 94% in the assay with Plasmodium falciparum [1], 97% in the assay on Plasmodium falciparum [2] and 0% in the assay with HepG2.

As to `COc1cc2nc(-c3ccccc3)nc(N3CCN(CC(=O)N4CCCC4)CC3)c2cc1OC`, the Inhibition is on record as 84% in the assay on Plasmodium falciparum [1], 70% in the assay with Plasmodium falciparum [2] and 7% in the assay with HepG2.

As for `C=Cc1cc(NC(=O)N2CCc3cc(OC)c(C(F)(F)F)cc32)cc(-c2cccnc2)c1`, the Inhibition in the assay with Plasmodium falciparum [1] turned out to be 92%; in the assay with Plasmodium falciparum [2], 20%; with HepG2 it was 7%.

For `COc1ccccc1C1CCN(C2CCC(NC(=O)c3cc4ccccc4[nH]3)CC2)CC1` (stereo unspecified), the values for the Inhibition in the assay on Plasmodium falciparum [1], in the assay with Plasmodium falciparum [2] and in the assay with HepG2 were 88%, 7% and 49%, respectively.

Take `O=C(NCc1cccc(F)c1)Nc1cccc(-c2ccc(-c3nc4cc(C(F)(F)F)ccc4[nH]3)cc2)c1`: the Inhibition in the assay with Plasmodium falciparum [1] was 98%; in the assay on Plasmodium falciparum [2], 20%; in the assay on HepG2 it was 50%.

As for `CC(C)CN1CCCN(Cc2cccc(NC(=O)c3cc4ccccc4s3)c2)CC1.O=C(O)C(F)(F)F`, the Inhibition was found to be 87% in the assay with Plasmodium falciparum [1], 6% in the assay on Plasmodium falciparum [2] and 5% in the assay with HepG2.

As for `Cl.Oc1ccc2[nH]c(-c3cccs3)nc2c1CN1CCC(N2CCCC2)CC1`, the Inhibition in the assay on Plasmodium falciparum [1] came out at 100%; in the assay on Plasmodium falciparum [2] it was 13%; in the assay on HepG2, 6%.

Turning to `COc1cc(C(=O)NC2CC(C)(C)N(C)C(C)(C)C2)ccc1-c1cc2cc(Cl)c(Cl)cc2[nH]1`, the Inhibition is recorded as 89% in the assay with Plasmodium falciparum [1], 36% with Plasmodium falciparum [2] and 65% in the assay on HepG2.

For `O=C(CC1CCCCC1)NCC(NCCCNc1cc(=O)c2ccccc2[nH]1)c1cc(Br)cc(Br)c1` (stereo unspecified), the Inhibition in the assay with Plasmodium falciparum [1] is 95%; in the assay on Plasmodium falciparum [2], 52%; in the assay on HepG2, 8%.

On to `OC(CNc1ccnc(Nc2cccc(CCN3CCOCC3)c2)n1)c1ccccc1` (stereo unspecified), for which the Inhibition was 100% in the assay with Plasmodium falciparum [1], 14% in the assay on Plasmodium falciparum [2] and 34% with HepG2.

For `CCc1ccc(C2CCN(CCCCNC(=O)c3ccc(-c4ccc(C#N)cc4)cc3)CC2)c(OCCO)c1.Cl`, the Inhibition is on record as 94% in the assay with Plasmodium falciparum [1], 61% in the assay on Plasmodium falciparum [2] and 24% with HepG2.

With `Cc1cc(NCC(C)C)c2[nH]nc(-c3ccccc3)c2n1`, the Inhibition in the assay with Plasmodium falciparum [1] was 99%; with Plasmodium falciparum [2], 30%; in the assay with HepG2 it was 9%.

Take `COc1ccc(-c2ccc(CNCc3ccccc3)cc2)cc1S(=O)(=O)NCCN1CCCC1.O=C(O)C(F)(F)F`: the Inhibition was found to be 100% in the assay on Plasmodium falciparum [1], 76% in the assay with Plasmodium falciparum [2] and 36% in the assay with HepG2.

Consider `CCOC(=O)c1c[nH]c2c(ccc3ccccc32)c1=O`, for which the values for the Inhibition with Plasmodium falciparum [1], with Plasmodium falciparum [2] and in the assay with HepG2 were 96%, 96% and 0%, respectively.

For the compound `O=C(O)C(F)(F)F.OCC1CCN(Cc2cccc(-c3ccc(-c4nc5cc(F)ccc5[nH]4)cc3)c2)CC1`, the Inhibition in the assay on Plasmodium falciparum [1] is on record as 100%; with Plasmodium falciparum [2], 86%; in the assay on HepG2, 11%.

Consider `COc1cc2nc(N3CCC(CNC(=O)c4cc(Br)c(Br)s4)CC3)nc(N)c2cc1OC.O=C(O)C(F)(F)F`, for which the results for the Inhibition in the assay on Plasmodium falciparum [1], in the assay with Plasmodium falciparum [2] and in the assay on HepG2 were 100%, 97% and 22%, respectively.

As to `CCCN1CCN(CCCNC(=O)c2cc3c(-c4ccc(Cl)cc4)nn(C)c3s2)CC1`, the Inhibition in the assay with Plasmodium falciparum [1] worked out at 88%; with Plasmodium falciparum [2], 20%; with HepG2, 46%.

For the compound `Cc1nc2ccc(NC(=O)Nc3ccnc4ccc(C(F)(F)F)cc34)cc2o1`, the Inhibition in the assay on Plasmodium falciparum [1] stood at 89%; with Plasmodium falciparum [2] it was 24%; in the assay on HepG2, 20%.

Consider `CN1CCN(Cc2ccc(-c3cccc(-c4nc5ccccc5[nH]4)c3)cc2)CC1.O=C(O)C(F)(F)F`, for which the results for the Inhibition in the assay on Plasmodium falciparum [1], in the assay on Plasmodium falciparum [2] and in the assay with HepG2 were 93%, 6% and 21%, respectively.

For the compound `O=C(Nc1ccccc1)Nc1cccc(-c2cccc(-c3nc4cc(F)ccc4[nH]3)c2)c1`, the Inhibition in the assay with Plasmodium falciparum [1] came out at 99%; with Plasmodium falciparum [2], 41%; in the assay with HepG2, 38%.

As to `CS(=O)(=O)Nc1cccc(-c2cnc3[nH]cc(-c4ccc(CN)cc4)c3c2)c1`, the Inhibition in the assay on Plasmodium falciparum [1] turned out to be 98%; with Plasmodium falciparum [2] it was 95%; with HepG2, 27%.

As for `COc1ccc2c(ccc3c2ncc2c(=O)n(-c4ccccc4)[nH]c23)c1`, the Inhibition with Plasmodium falciparum [1] was determined as 95%; in the assay on Plasmodium falciparum [2] it was 92%; in the assay on HepG2 it was 0%.
